Assay results reported in PubChem BioAssay.
Unmarked numbers belong to inactive results. Active and inactive are the calls of the source.

Assay: plasmodial surface anion channel blockers, osmotic lysis – cell-based, P. falciparum Indochina, OD700, 2 h, primary screen (AID 1155);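 further: lysis reports solute entry through the parasite surface anion channel PSAC; channel blockers reduce lysis of infected cells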
Settings: P. falciparum Indochina infected erythrocytes, higher = more signal, called active from +8 up or from −8 down

SMILES	z-score
C=CC(=C)[C@H]1Oc2ccccc2S(=O)(=O)N2CCC[C@@H]12	0.751
[N-]=[N+]=Nc1ccccc1[C@@H]1OC(c2ccc(OCCCO)cc2)=N[C@]1(Cc1ccccc1)C(=O)N1CCOCC1	32.1 (active)
COCCOC(=O)N1C(=O)[C@@]2(c3cc(C#CCCO)ccc31)[C@H](C(N)=O)[C@H]1C(=O)O[C@H](c3ccccc3)[C@H](c3ccccc3)N1[C@@H]2c1ccc(O)cc1	0.213
C=C(C(=O)CC[C@@H](OC(=O)c1cccnc1)c1ccccc1OCCO)C(C)C	2.08
C=CCNC(=O)[C@H]1[C@@H]2C(=O)O[C@@H](c3ccccc3)[C@@H](c3ccccc3)N2[C@@H](c2ccccc2OCCO)[C@]12C(=O)Nc1ccc(C#CCC(C(=O)OC)C(=O)OC)cc12	1.84

Assay: changes in parasitized red cell lysis, either direction – P. falciparum Indochina, OD700, 3 h, PSAC antagonist project, primary screen (AID 1156)
Settings: P. falciparum-infected erythrocytes, osmotic lysis, higher = more signal, called active from +8 up or from −8 down

SMILES	z-score
CC(C)[Si]1(C(C)C)O[C@@H](c2ccccc2)c2cc(-c3ccc(-c4ccc(Cl)c(Cl)c4)o3)nc(-c3ccccc3)c21	-0.449
OCCCC1=CC(c2cccs2)N(Cc2cc3c(cc2Br)OCO3)CC1 (centres undefined)	-0.281
CCOC(=O)C[C@H]1[C@H](OC(=O)c2ccc(C(=O)c3ccccc3)cc2)[C@@H](NC(=O)c2ccc3ccccc3c2)c2cc(OCCCO)ccc2N1C(=O)Cc1ccc(OC)cc1	0.337
C=C(CC1([C@@H](NP(=O)(c2ccccc2)c2ccccc2)[C@H]2C[C@@H]2CCCC)CC1)c1ccccc1	2.62
COc1cc(COC(C)=O)ccc1OC(C)=O	-1.76
C=C(CCCC)/C(=C/C[C@@H](OC(=O)c1ccncc1)c1ccc(OCCO)cc1)c1cc(C(=O)OC)ccc1OC	1.85
C=C(CCCC)C(=O)CC[C@@H](OC(=O)c1ccccc1-c1ccccc1C(=O)O)c1ccc(OCCO)cc1	1.15
COCCOC(=O)N1C(=O)[C@@]2(c3cc(C#CCC(C(=O)OC)C(=O)OC)ccc31)[C@H](C(=O)Nc1nc3ccccc3s1)[C@H]1C(=O)O[C@H](c3ccccc3)[C@H](c3ccccc3)N1[C@@H]2c1ccccc1OCCO	0.599
NC(=O)N1C(=O)C2C(C1=O)C1C=C(c3ccc(CO)cc3)C2C(c2cccs2)N1Cc1cccc(OC(F)(F)F)c1 (centres undefined)	0.195
COCCOC(=O)N1C(=O)[C@@]2(c3cc(C#CCNC(N)=O)ccc31)[C@H](C(=O)N1CCN(c3ncccn3)CC1)[C@H]1C(=O)O[C@H](c3ccccc3)[C@H](c3ccccc3)N1[C@@H]2c1ccc(OCCO)cc1	1.26
CCCc1cc2c(n1Cc1cc(F)cc(F)c1)C(C)C1CN(C(=O)c3ccccc3)C(C)(C(=O)OC)C21 (centres undefined)	1.95
CCCC[C@@H]1C[C@H]1[C@@H](NC(=O)c1ccco1)c1ccc(-c2ccccc2)cc1	1.59
C=CC[C@@]12N=C(c3ccc(OCCCO)cc3)O[C@@H]1c1ccccc1N(C)C2=O	2.02
COC(=O)[C@@]1(Cc2ccccc2)N=C(c2ccc(OCCCO)cc2)O[C@H]1c1ccccc1	0.737
COc1cccc(-c2cccc(=O)o2)c1	-0.685
C=C[C@H](CO[Si](CC)(CC)CC)N(Cc1ccc(OC(C)=O)c(OC)c1)S(=O)(=O)c1ccc(Br)cc1	-0.738
NC(=O)NCC#Cc1ccc2c(c1)[C@]1(C(=O)N2)[C@H](c2ccc(O)cc2)N2[C@H](c3ccccc3)[C@H](c3ccccc3)OC(=O)[C@H]2[C@@H]1C(=O)O	0.259
COC(=O)C[C@H]1O[C@]2(C(=O)N(C)c3ccccc32)[C@@H](C)[C@@H]1[Si](C)(C)F	-0.338
O=C1C2C=CC(C(O)c3cc(C(F)(F)F)cc(C(F)(F)F)c3)N(n3cnnc3)C2C(=O)N1Cc1ccccc1 (centres undefined)	1.69
Cc1nc2cc(Br)ccc2c(=O)o1	0.193
C=C(CCCC)/C(=C/C[C@@H](OC(C)=O)c1ccc(OCCO)cc1)c1cnc2ccccc2c1	2.09
COc1cc2c(cc1O)C(C1CC1)N(Cc1sc3ccccc3c1Cl)CC2 (centres undefined)	-0.449
COc1cc2c(cc1O)C(c1cccs1)N(C)CC2 (centres undefined)	-0.0863
CN1C=C(C(=O)OCCS(C)(=O)=O)C(C(=O)OCCS(C)(=O)=O)=CC(c2ccc(CO)cc2)=CC1C1CC1 (centres undefined)	-0.107
